Source: ChEMBL document CHEMBL3433997, “St. Jude Leishmania screening dataset” (2016)
“And” between values parts separate entries of the source, which are not always exact repeats. Identical values can stand only once.

Tests used:
Assay type in all cases: functional
[1] = target: Solute carrier family 2, facilitated glucose transporter member 1 (Homo sapiens) (UniProt P11166); test: ST_JUDE_LEISH: Cytotoxicity at 2uM final concentration against transgenic Leishmania Mexicana promastigotes LmGLUT1 that are glucose transport deficient and complemented with the human glucose transporter GLUT1. Activity is measured by DNA content using SYBR green in vitro
[2] = target: Hexose transporter 1 (Plasmodium falciparum) (UniProt O97467); test: ST_JUDE_LEISH: Cytotoxicity at 2uM final concentration against transgenic Leishmania Mexicana promastigotes LmPfHT that are glucose transport deficient and complemented with the Plasmodium falciparum hexose transporter. Activity is measured by DNA content using SYBR green in vitro
[3] = target: Glucose transporter (Leishmania mexicana) (UniProt O61059); test: ST_JUDE_LEISH: Cytotoxicity at 2uM final concentration against transgenic Leishmania Mexicana promastigotes LmGT2 that are glucose transport deficient and complemented with the L. Mexicana glucose transporter 2. Activity is measured by DNA content using SYBR green in vitro

Chain of Solute carrier family 2, facilitated glucose transporter member 1 (Homo sapiens) (P11166 whole entry): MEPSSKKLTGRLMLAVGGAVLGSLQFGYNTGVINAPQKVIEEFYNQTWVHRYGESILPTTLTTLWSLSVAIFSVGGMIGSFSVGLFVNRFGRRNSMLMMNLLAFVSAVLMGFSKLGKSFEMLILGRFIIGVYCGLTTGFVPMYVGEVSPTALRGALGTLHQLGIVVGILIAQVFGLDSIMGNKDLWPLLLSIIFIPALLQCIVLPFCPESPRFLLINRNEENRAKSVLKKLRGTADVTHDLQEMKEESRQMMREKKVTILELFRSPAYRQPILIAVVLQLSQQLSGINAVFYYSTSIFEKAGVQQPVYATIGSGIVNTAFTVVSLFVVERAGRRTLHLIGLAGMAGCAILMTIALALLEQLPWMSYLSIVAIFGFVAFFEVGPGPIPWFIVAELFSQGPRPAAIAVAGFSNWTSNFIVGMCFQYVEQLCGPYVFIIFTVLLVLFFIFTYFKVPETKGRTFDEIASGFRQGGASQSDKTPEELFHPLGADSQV

| SMILES | inhibition [1] | inhibition [2] | inhibition [3] |
| --- | --- | --- | --- |
| Cc1ccc(/C=C/C(=O)NC2CCC(CN3CCC(c4c[nH]c5ccccc45)CC3)CC2)cc1C (stereo unspecified) | 3.87% and 0.74% | 3.35% and 0.58% | -0.3% and -2.39% |
| O=C(NC1CCC(CN2CCC(c3c[nH]c4ccccc34)CC2)CC1)[C@H]1Cc2ccccc2CN1 (stereo partly specified) | 1.47% | 2.41% | 4.44% |
| CC(=O)Nc1ccc2[nH]cc(C3CCN(CC4CCN(C(=O)/C=C/c5ccc(Cl)c(Cl)c5)CC4)CC3)c2c1 | 0.82% | -0.9% | 3.23% |
| CCCCCC(C)C(C)c1cc(O)c2c(c1)OC(C)(C)c1cnccc1-2 (stereo unspecified) | -1.41% | 0.7% | -1.32% |
| CCCCOC(C(=O)OCC1CCCN1C)(c1ccccc1)c1ccccc1 (stereo unspecified) | -0.11% | 1.91% | 2.05% |
| COc1ccc(C=CC(=O)NC2CCC(CN3CCC(c4c[nH]c5ccccc45)CC3)CC2)cc1OC (stereo unspecified) | 2.26% and 2.87% | 0.82% and 2.73% | -1.08% and -3.42% |
| CC(Cc1ccc(OCCCCOc2ccccc2)cc1)NCCc1ccccc1Cl (stereo unspecified) | 15% | 19.8% | 7.82% |
| O=C(/C=C/c1ccc(Cl)c(Cl)c1)NC1CCC(N2CCC(c3c[nH]c4ccccc34)CC2)CC1 (stereo unspecified) | 26% | 6.98% | 4.41% |
| CNCCCCCCc1ccc(CC(C)NCC(O)c2cccc(Cl)c2)cc1 (stereo unspecified) | 6.3% | 2.29% | 0.1% |
| O=C(C=Cc1cccc(Cl)c1Cl)NC1CCC(CN2CCC(c3c[nH]c4ccccc34)CC2)CC1 (stereo unspecified) | 9.75% and 1.21% | 23.6% and 3.22% | 11.8% and -0.36% |
| CC(Cc1ccc(OCc2ccccc2)cc1)NCC(O)c1cccc(Cl)c1 (stereo unspecified) | 5.48% | 3.61% | 4.23% |
| O=C(/C=C/c1ccc(Cl)c(Cl)c1)NCCCCCN1C2CCC1CC(c1c[nH]c3ccc(O)cc13)C2 (stereo unspecified) | 0.54% and -0.84% | 2.4% and -2.77% | -3.07% and -2.2% |
| CC[C@H]1CN2CCc3cc(OC)c(OC)cc3[C@@H]2C[C@@H]1C[C@H]1NCCc2c1cc(OC)c(OC)c2Br | 88% | 86.6% | 84.7% |
| CC[C@H]1CN2CC[C@@H]1C[C@H]2[C@H](O)c1cc(N2CCC(CO)CC2)nc2ccc(OC)cc12 | 1.5% | 1.17% | 2.66% |
| O=C(/C=C/c1ccc(Cl)c(Cl)c1)NCCC1CCC(N2CCC(c3c[nH]c4ccc(O)cc34)CC2)CC1 (stereo unspecified) | 0.48% | 3.87% | 1.36% |
| COCC(=O)N(Cc1cccc(-c2ccc(CNCCc3ccccc3)cc2)c1)C1CCN(Cc2ccccc2)CC1 | 3.83% | 5.42% | 2.98% |

| SMILES | inhibition [1] | inhibition [2] | inhibition [3] |
| --- | --- | --- | --- |
| C[C@H](Cc1ccc(OCCCCCCOc2ccccc2)cc1)NC[C@@H](O)c1cc(Br)no1 | 2.44% | 0.72% | -0.07% |
| Cc1cc(N)nc2ccc(CNCCc3ccccc3Br)cc12 | 1.91% | 1.25% | 1.79% |
| COC(=O)c1ccc(CC(C)NCC(O)c2cccc(SC(F)(F)F)c2)cc1 (stereo unspecified) | 2.85% | 4.05% | 4.01% |
| Oc1ccc(CN2CCN(CCOC(c3ccc(F)cc3)c3ccc(F)cc3)CC2)cc1Cl | 4.68% | -0.31% | -0.74% |
| CC(=O)C1(c2ccccc2)CCN(CCC2(c3ccc(Cl)c(Cl)c3)CN(C(=O)CC(C)C)CCO2)CC1 (stereo unspecified) | -0.51% | 0.43% | -2.67% |
| COc1cc(C=CC(=O)N2CCC(CN3CCC(c4c[nH]c5ccccc45)CC3)CC2)ccc1O | 8.46% | 6.19% | 6.97% |
| CNCCCCCCOc1ccc(CC(C)NCC(O)c2cccc(C(F)(F)F)c2)cc1 (stereo unspecified) | 18.4% | 2.66% | 1.22% |
| CN(c1cc(NC(=O)c2ccc(F)cc2)ccn1)C1CCN(Cc2cccc(O)c2)CC1 | 2.68% | 4.98% | 6.32% |
| Fc1ccc2[nH]cc(CCN3CCC(CNCc4ccccc4)CC3)c2c1 | 6.4% | 5.46% | 1.2% |
| COc1ccc(CN2CCN(CCOC(c3ccccc3)c3ccccc3)CC2)c(O)c1 | 3.13% | 2.42% | 0.74% |
| CC(C)N(C)C(=O)n1cnc(S(=O)(=O)C2CC3CCC2C3)n1 (stereo unspecified) | 2.26% | 1.45% | -0.84% |
| CCCCCSc1cc(O)c(C(CNC)C(C)C)cc1OC (stereo unspecified) | 1.1% | -1.89% | -2.39% |
| CN(C)c1cccc(NC(=O)N[C@H]2N=C(c3ccccc3)c3ccccc3N(CC(=O)N3CCCC3)C2=O)c1 | 2.85% | 2.62% | 2.53% |
| Oc1ccc(Cl)cc1CN1CCC(CCOC(c2ccccc2)c2ccc(Cl)cc2)CC1 (stereo unspecified) | 46.7% | 25.3% | 5.18% |
| CC[C@H]1CN2CC[C@H]1C[C@H]2[C@H](O)c1cc(-c2ccccc2F)nc2ccc(OC)cc12 | 0.68% | 1.58% | 0.34% |
| Cc1c(C)c2c(c(C)c1O)CC[C@@](C)(C(=O)NC1CCC(CN3CCC(c4c[nH]c5ccccc45)CC3)CC1)O2 (stereo partly specified) | 6.35% | 5.08% | 3.01% |
